# According to PMC4336329 (PLoS ONE, 2015):
# In all, about 310,000 compounds went through this assay and about 14,000 (4.5%) showed an effect of 50% or more. Effects have a minus sign here. The sample as a whole holds a higher share of strong results than the screen did.
# Target: human ether-à-go-go-related gene (hERG) potassium channel (human, UniProt Q12809)
# Assay: primary screen, population patch clamp on CHO cells stably expressing hERG; higher = less effect of the substance
# 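Also: peak tail current of the secondary pulse compared with the same well before compound.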
# Chain of human ether-à-go-go-related gene (hERG) potassium channel (Q12809 whole entry, looked up): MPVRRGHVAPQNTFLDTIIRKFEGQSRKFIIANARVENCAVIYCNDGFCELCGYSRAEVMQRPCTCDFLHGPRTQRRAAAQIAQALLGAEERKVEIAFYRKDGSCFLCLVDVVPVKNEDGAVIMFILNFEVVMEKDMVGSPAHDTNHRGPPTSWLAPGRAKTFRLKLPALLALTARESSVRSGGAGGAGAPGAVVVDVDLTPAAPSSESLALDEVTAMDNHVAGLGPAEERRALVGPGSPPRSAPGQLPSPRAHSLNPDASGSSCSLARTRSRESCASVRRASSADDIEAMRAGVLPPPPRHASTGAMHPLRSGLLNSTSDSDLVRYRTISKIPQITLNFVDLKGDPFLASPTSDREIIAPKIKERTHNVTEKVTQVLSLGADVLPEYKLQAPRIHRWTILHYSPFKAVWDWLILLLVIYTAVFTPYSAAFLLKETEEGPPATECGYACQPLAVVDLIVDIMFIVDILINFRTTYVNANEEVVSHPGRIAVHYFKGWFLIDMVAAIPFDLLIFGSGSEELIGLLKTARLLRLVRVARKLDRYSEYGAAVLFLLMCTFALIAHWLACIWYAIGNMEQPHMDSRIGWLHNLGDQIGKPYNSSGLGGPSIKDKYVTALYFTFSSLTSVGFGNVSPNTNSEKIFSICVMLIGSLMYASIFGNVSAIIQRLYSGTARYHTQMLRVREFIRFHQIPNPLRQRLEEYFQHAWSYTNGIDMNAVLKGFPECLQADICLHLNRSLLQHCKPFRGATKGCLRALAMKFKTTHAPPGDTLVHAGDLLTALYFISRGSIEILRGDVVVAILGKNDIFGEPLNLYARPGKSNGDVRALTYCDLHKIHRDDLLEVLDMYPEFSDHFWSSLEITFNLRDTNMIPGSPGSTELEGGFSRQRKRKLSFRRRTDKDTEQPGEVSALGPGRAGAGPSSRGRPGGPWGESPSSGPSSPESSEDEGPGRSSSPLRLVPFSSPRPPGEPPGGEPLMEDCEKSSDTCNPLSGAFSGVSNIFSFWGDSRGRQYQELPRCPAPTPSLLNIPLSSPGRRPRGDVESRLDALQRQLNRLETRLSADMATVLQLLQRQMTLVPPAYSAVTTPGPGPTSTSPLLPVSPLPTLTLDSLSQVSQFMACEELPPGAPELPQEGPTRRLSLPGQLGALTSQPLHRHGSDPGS
row,SMILES,"hERG current change (%, negative = inhibition) at 10uM [%]"
1,N=c1c2c3c(sc2ncn1N)CCCCC3,-12.6
2,Cc1ccc(OCCCN(C)C)c(Br)c1,-20.6
3,CCOC(=O)c1cnc2c(cnn2C)c1NCCC#N,-7.43
4,O=C(CCNS(=O)(=O)c1ccc(Cl)cc1)N1CCOCC1,22.4
5,Cc1ccc(C)c(N2CCN(C(=O)CCCn3ncn4c(cc5occc54)c3=O)CC2)c1,-63.4
6,C=CCc1cccc2cc(C(=O)OCC)c(=O)oc12,-42.3
7,COc1ccccc1N1CCN(c2ccc([N+](=O)[O-])cn2)CC1,0.823
8,CCOc1ccc2nc(NC(=O)Nc3cccs3)sc2c1,18
9,COc1ccc(OC)c(CNCc2ccc3c(c2)OCO3)c1.O=C(O)C(=O)O,-4.43
10,Br.CCCn1c(=N)n(CC(=O)OCC)c2ccccc21,-4.66
11,COCc1ccccc1C1=CC(=O)C[C@H](c2ccc(OC)cc2)C1,-12.3
12,O=S(=O)(NCc1ccc(Cl)cc1)NCc1ccc(Cl)cc1,12.7
13,CCc1c(C)nc2cc(-c3cc(OC)cc(OC)c3)nn2c1N1CCCC1,-2.11
14,N#CC1(c2ccccc2)CCCN1C(=O)c1ccc(Br)cc1 (stereo not drawn),-8.79
15,CCc1sc(C(=O)N2CCN(c3ccc(F)cc3)CC2)cc1C,-16.3
16,CCOC(=O)N1CCN(Cc2nc3cc(NC(=O)CC(C)C)ccc3n2CC)CC1,-8.18
17,Clc1ccccc1-c1nnc2sc(-c3ccco3)nn12,-21.8
18,COc1cccc(CNC(=O)CCC2CCCN(Cc3ccc(OC(F)F)cc3)C2)c1 (stereo not drawn),-76.6
19,COc1ccc(CN2CCN(C(=O)CCC(=O)Nc3nnc(C4CCCCC4)s3)CC2)cc1F,-50.2
20,COC(=O)c1c(NC(=O)CSc2nccn2C)sc(C)c1C,-15.8

row,SMILES,"hERG current change (%, negative = inhibition) at 10uM [%]"
1,Cc1c(C(=O)N2CCN(c3ccccc3)CC2)sc2nc3n(c(=O)c12)CCC3,6.84
2,COc1cccc(CNS(=O)(=O)c2cc(-c3cc(C)no3)ccc2C(C)C)c1,-7.33
3,CCOc1ccc(NC(=O)/C=C/c2ccccc2)c([N+](=O)[O-])c1,-5.94
4,O=C(CCN1CCN(c2ccccc2)CC1)Nc1ccc(Cl)cc1,-17.9
5,O=C(c1nn(Cc2ccccc2)c(=O)c2ccccc12)N1CCc2ccccc2C1,-29
6,Cn1nc(C(F)(F)F)c(-c2ccc(F)cc2)c1NC(=O)c1ccco1,-32.8
7,COc1ccc(N2CCN(C(C)=C3C(=O)c4ccccc4C3=O)CC2)cc1,-53.3
8,OCC1(Cc2ccccc2Cl)CCN(C/C=C/c2ccccc2)CC1,-68.4
9,O=C(c1cc(-c2ccc(Cl)cc2)n(-c2ccc(Cl)cc2Cl)n1)N1CCOCC1,-79.6
10,COP(=O)(OC)/C(C=O)=N/Nc1ccc([N+](=O)[O-])cc1,-36.3
11,O=c1[nH]c2cc3c(cc2cc1C(c1nnnn1C1CCCC1)N1CCSCC1)OCCO3 (stereo not drawn),13.6
12,CC(C)(C)CC(C)(C)NCC(O)COCCOc1ccc(Br)cc1.Cl (stereo not drawn),-32.8
13,O=C(N1CCOCC1)N1CCC(n2nnc3cc(F)ccc32)CC1,-7.65
14,CCOc1ccccc1NC(=O)NCc1ccccc1,0.101
15,Cc1cc(NC(=O)CSc2nc(-c3ccccc3)c(C#N)c(=O)[nH]2)no1,-0.629
16,CCN(CC)C(=O)C(=O)c1ccn(-c2c(C)csc2C(=O)OC)c1,-9.5
17,CCOc1ccccc1N1CCN(C(=O)NCc2ccc(Cl)cc2)CC1,-14.6
18,Cc1ccc(Nc2ncc(C(=O)NCCCN3CCN(C)CC3)c3ccccc23)cc1Cl,-61.1
19,CCOC(=O)C1=NN(C(=O)c2cccc(Br)c2)C(O)(C(C)(C)C)C1 (stereo not drawn),-57.6
20,CC(c1nc2ccccc2c(=O)[nH]1)N1CCN(C)CC1 (stereo not drawn),-5.2

row,SMILES,"hERG current change (%, negative = inhibition) at 10uM [%]"
1,CC1CCCCN1C(=O)CCc1nnc(Cc2c[nH]c3ccccc23)o1 (stereo not drawn),4.94
2,CC(C(=O)Nc1ccccc1)N(C)Cc1cccs1 (stereo not drawn),8.67
3,COc1cc(Cl)c(C)cc1NC(=O)c1ccc2c(c1)OCO2,19
4,Cl.Fc1ccccc1C(c1nnnn1Cc1ccc2c(c1)OCO2)N1CCN(Cc2ccco2)CC1 (stereo not drawn),-56.4
5,O=C(NCCCN1CCCC1)c1ccc2c(c1)N(Cc1ccccc1)CCS2,-69.6
6,CCOC(=O)c1ccc2c(c1)n(Cc1ccccc1)c(C)[n+]2CC.[O-][Cl+3]([O-])([O-])[O-],-7.56
7,COc1cc2c(cc1OC)C(c1cccc(C)c1)CC(=O)N2 (stereo not drawn),-10.5
8,CC(NCc1ccc2c(c1)OCO2)c1ccccc1.Cl (stereo not drawn),10.4
9,Cc1ccc(-n2nc3c(=O)n(CCCC(=O)NCCN4CCN(C)CC4)nc(C)c3c2C)cc1,16.8
10,CCCC[C@@H]1C[C@H]1[C@@H](NC(=O)c1ccco1)c1ccc(C(=O)OC)cc1,-34
11,CS(=O)(=O)c1ccc(NCC2CCCO2)c([N+](=O)[O-])c1 (stereo not drawn),9.48
12,Cl.O=[N+]([O-])c1ccc(OCC(O)CNC2CCCC2)cc1 (stereo not drawn),-76.2
13,COc1ccc(NC(=S)N2CCN(C(=O)c3ccco3)CC2)cc1,-6.29
14,CCc1ccc(-n2c(=O)c3ccc(C(=O)NCCc4ccccc4)cc3n(CC(N)=O)c2=O)cc1,14.6
15,O=P(NS(=O)(=O)c1ccc(Br)cc1)(Oc1ccccc1)Oc1ccccc1,12.2
16,CC1(C)CC(=O)c2c(O)cc(OCC(=O)Nc3ccc(CCO)cc3)cc2O1,-21.4
17,CCCCNC(=O)N(O)C1N(/N=C/c2ccccc2F)C(=S)SC1(C)C (stereo not drawn),16.5
18,COc1ccc(NC(=O)CSc2ccc3nnc(-c4ccccn4)n3n2)c(OC)c1,-25.9
19,Cn1c(SCc2ccc(Cl)cc2)nnc1-c1ccc2nonc2c1,0.685
20,CC(C)(c1ccccc1)c1ccc(OCC(O)CN2CCCC2)cc1.Cl (stereo not drawn),-60.3
